In PubChem BioAssay (EPA / NIEHS):
Several values for one entry are separate records, joined by “and”; a condition that tells them apart may be missing. Identical values can stand only once. Inconclusive results are not listed. Where a structure was tested more than once in an assay, its records may differ in their call. Activity calls are given as the source filed them. How the source made its calls, unless noted: active means hit-call score of the fitted dose curve at least 0.9, where 1 is the maximum; inconclusive means response in the unintended direction; inactive means score below 0.9.

Experiments:
[1] = target: rat Vasopressin 1 Receptor (V1), Avpr1a (gene 25107) (UniProt P30560); assay: NVS_GPCR_rV1: NovaScreen (NVS) G Protein-Coupled Receptor Assay for rat Vasopressin 1 Receptor (V1) (AID 2283316)
In short: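 Radioligand binding on rat liver membranes, 1.5 h incubation, filter-based scintillation counting. Single 25 uM screen in duplicate; chemicals meeting threshold (e.g. 30% inhibition) run in concentration-response up to 50 uM.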

[2] = target: rat Opioid Receptor, Non-selective Binding, Oprm1 (gene 25601) (UniProt P33535); assay: NVS_GPCR_rOpiate_NonSelective: NovaScreen (NVS) G Protein-Coupled Receptor Assay for rat Opioid Receptor, Non-selective Binding (AID 2283318)
In short: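 Rat forebrain membranes, cell-free radioligand binding with filter-based scintillation counting, read 1.5 h after dosing. Primary screen in duplicate at 25 uM; actives retested in concentration series. Loss of signal versus DMSO baseline scored.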

[3] = NVS_IC_rCaDHPRCh_L: NovaScreen (NVS) Ion Channel Assay for rat Calcium Channel, Type L, Dihydropyridine Site (CaDHPRCh_L) (AID 2283320)
In short: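 Radioligand binding to dihydropyridine site on rat cortical membranes, filter-based scintillation counting, 1 h after dosing. Screened in duplicate at 25 uM; actives rerun in concentration-response up to 50 uM. Loss of signal versus DMSO baseline.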

[4] = target: Sodium channel protein type 1 subunit alpha (Rattus norvegicus) (UniProt P04774); assay: NVS_IC_rNaCh_site2: NovaScreen (NVS) Ion Channel Assay for rat Sodium Channel, Site 2 (NaCh) (AID 2283322);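 further: hit means loss of radioligand binding signal relative to DMSO so AC50 marks displacement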
In short: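 Membranes: rat forebrain. Format: competitive radioligand displacement, filter separation, scintillation readout, 1 h exposure. Primary screen in duplicate at 25 uM; actives retested in concentration series.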

[5] = target: rat Gamma-Aminobutyric Acid Type A Receptor, Non-Selective (GABAR-NonSelective), Gabra1 (gene 29705) (UniProt P62813); assay: NVS_LGIC_rGABAR_NonSelective: NovaScreen (NVS) Ligand-Gated Ion Channel Assay for rat Gamma-Aminobutyric Acid Type A Receptor, Non-Selective (GABAR-NonSelective) (AID 2283326)
In short: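 Radioligand displacement on rat whole-brain extract, 1 h, filter scintillation readout; signal loss fitted versus DMSO. Primary screen in duplicate at 25 uM; hits (e.g. ≥30% inhibition) retested in concentration-response up to 50 uM.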

[6] = target: Voltage-gated inwardly rectifying potassium channel KCNH2 (Homo sapiens) (UniProt Q12809); assay: NVS_IC_hKhERGCh: NovaScreen (NVS) Ion Channel Assay for human Potassium Channel ERG (KhERGCh) (AID 2283333)
In short: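 Cell-free radioligand competition binding on hERG protein extracted from CHO cells, read by filter-based scintillation counting 0.75 h after dosing. Primary screen at 25 uM in duplicate, actives followed in concentration series. Signal loss fitted versus DMSO.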

[7] = target: rat Peripheral-type Benzodiazepine Receptor (PBR), Tspo (gene 24230) (UniProt P16257); assay: NVS_MP_rPBR: NovaScreen (NVS) Membrane Protein Assay for rat Peripheral-type Benzodiazepine Receptor (PBR) (AID 2283335)
In short: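 Radioligand displacement, rat kidney membrane prep, 1 h exposure, filter-based scintillation read; DMSO baseline, loss-of-signal scored. Primary screen at 25 uM in duplicate, actives followed up in concentration series.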

[8] = target: rat Glutamate, NMDA Agonist Site (GluNMDA), Grin1 (gene 24408) (UniProt P35439); assay: NVS_LGIC_rGluNMDA_Agonist: NovaScreen (NVS) Ligand-Gated Ion Channel Assay for rat Glutamate, NMDA Agonist Site (GluNMDA) (AID 2283327)
In short: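 Rat forebrain membranes, radioligand binding in the agonist-site protocol; 1 h after dosing; filter-based scintillation counting. Single-concentration duplicate screen at 25 uM, then concentration-response up to 50 uM for actives; gain-of-signal vs DMSO.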

[9] = target: rat Neonicotinoid receptor (NNR), Chrna7 (gene 25302) (UniProt Q05941); assay: NVS_LGIC_rNNR_BungSens: NovaScreen (NVS) Ligand-Gated Ion Channel Assay for rat Neonicotinoid receptor (NNR) (AID 2283315)
In short: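 Radioligand displacement binding on rat cortical membranes, 2.5 h incubation, filtration and scintillation counting. Loss of specific binding fitted relative to DMSO.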

[10] = tested on: NCBI gene 24521; assay: NVS_IC_rKATPCh: NovaScreen (NVS) Ion Channel Assay for rat Potassium Channel, ATP-Sensitive (KATPCh) (AID 2283319)
In short: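 Rat cortical membranes; radioligand binding at ATP-sensitive K channel site, filter-based scintillation counting 2 h after dosing. Single-point duplicate screen at 25 uM, hits rerun in concentration-response up to 50 uM; loss of signal versus DMSO.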

[11] = target: human Androgen Receptor (AR), AR (gene 367) (UniProt P10275); assay: NVS_NR_hAR: NovaScreen (NVS) Nuclear Receptor Binding Assay for human Androgen Receptor (AR) (AID 2283332)
In short: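 Actives from a duplicate 25 uM single-point screen went on to concentration series. Read-out after 20 h was scintillation counting of displaced radioligand in LnCAP extract, with DMSO as baseline.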

[12] = target: Glutamate receptor ionotropic, kainate 1 (Rattus norvegicus) (UniProt P22756); assay: NVS_IC_rKAR: NovaScreen (NVS) Ion Channel Assay for rat Kainic Acid Receptors (KAR) (AID 2283334; active means hit-call score of the fitted dose curve at least 0.9, where 1 is the maximum; inactive means score below 0.9)
In short: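 Radioligand displacement binding using rat forebrain membranes, 1 h incubation, filter-based scintillation counting. Screened in duplicate at 25 uM, with actives retested in concentration-response up to 50 uM; fitted against DMSO.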

[13] = target: bovine Gamma-Aminobutyric Acid Type A Receptor BDZ, alpha 5 site (GABARa5), GABRA5 (gene 523515) (UniProt Q08E50); assay: NVS_LGIC_bGABARa5: NovaScreen (NVS) Ligand-Gated Ion Channel Assay for bovine Gamma-Aminobutyric Acid Type A Receptor BDZ, alpha 5 site (GABARa5) (AID 2283323)
In short: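 Radioligand competitive displacement binding on bovine hippocampal membranes, read 1 hr after dosing by filter-based scintillation counting. Primary screen at 25 uM in duplicate; actives (e.g. ≥30% inhibition) then run in concentration-response up to 50 uM.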

[14] = target: rat Glutamate, AMPA Site (AMPA), Gria1 (gene 50592) (UniProt P19490); assay: NVS_LGIC_rAMPA: NovaScreen (NVS) Ligand-Gated Ion Channel Assay for rat Glutamate, AMPA Site (AMPA) (AID 2283324)
In short: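 Rat forebrain membranes; radioligand binding read 1 h after dosing by filtration and scintillation counting. Duplicate single-point screen at 25 uM, then concentration-response to 50 uM for threshold hits (e.g. 30% inhibition); loss of signal vs DMSO.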

[15] = target: rat Oxytocin Receptor (OXT), Oxtr (gene 25342) (UniProt P70536); assay: NVS_GPCR_rOXT: NovaScreen (NVS) G Protein-Coupled Receptor Assay for rat Oxytocin Receptor (OXT) (AID 2283330)
In short: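 Radioligand displacement on rat uterine membranes, 1 h incubation, filter-based scintillation counting. Chemicals were screened in duplicate at 25 uM, and those passing threshold were retested in concentration-response up to 50 uM. Loss of binding was fitted versus DMSO.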

[16] = target: bovine Gamma-Aminobutyric Acid Type A Receptor BDZ, alpha 1 site (GABARa1), GABRA1 (gene 780973) (UniProt P08219); assay: NVS_LGIC_bGABARa1: NovaScreen (NVS) Ligand-Gated Ion Channel Assay for bovine Gamma-Aminobutyric Acid Type A Receptor BDZ, alpha 1 site (GABARa1) (AID 2283321)
In short: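 Radioligand competition binding on bovine cortical membranes, 0.75 h, filter-based scintillation counting. Primary single concentration 25 uM in duplicate; actives rerun in concentration-response to 50 uM max. Loss of signal fitted versus DMSO.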

[17] = target: Voltage-dependent N-type calcium channel subunit alpha-1B (Rattus norvegicus) (UniProt Q02294); assay: NVS_IC_rCaChN: NovaScreen (NVS) Ion Channel Assay for rat Calcium Channel, Type N (CaChN) (AID 2283317)
[18] = NVS_IC_rCaBTZCHL: NovaScreen (NVS) Ion Channel Assay for Calcium Channel, Type L, Benzothiazepine Site (CaBTZCHL) (AID 2283337)
In short: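 Radioligand binding to the benzothiazepine site of L-type Ca channels in rat cortical membranes (cell-free), 1.5 h after dosing; filter-based scintillation counting. Loss of signal relative to DMSO baseline; primary single-concentration screen at 25 uM, actives then run in concentration series.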

[19] = target: Small conductance calcium-activated potassium channel protein 1 (Rattus norvegicus) (UniProt P70606); assay: NVS_IC_rKCaCh: NovaScreen (NVS) Ion Channel Assay for rat Potassium Channel, Ca2+ Act., VI (KCaCh) (AID 2283336)
In short: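 Radioligand binding to rat forebrain membranes, cell-free, read 1 hour after dosing by filter-based scintillation counting. Compounds first run in duplicate at 25 uM, actives then in concentration series; loss of signal vs DMSO indicates displacement.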

Chain of Voltage-gated inwardly rectifying potassium channel KCNH2 (Homo sapiens) (Q12809 whole entry, looked up): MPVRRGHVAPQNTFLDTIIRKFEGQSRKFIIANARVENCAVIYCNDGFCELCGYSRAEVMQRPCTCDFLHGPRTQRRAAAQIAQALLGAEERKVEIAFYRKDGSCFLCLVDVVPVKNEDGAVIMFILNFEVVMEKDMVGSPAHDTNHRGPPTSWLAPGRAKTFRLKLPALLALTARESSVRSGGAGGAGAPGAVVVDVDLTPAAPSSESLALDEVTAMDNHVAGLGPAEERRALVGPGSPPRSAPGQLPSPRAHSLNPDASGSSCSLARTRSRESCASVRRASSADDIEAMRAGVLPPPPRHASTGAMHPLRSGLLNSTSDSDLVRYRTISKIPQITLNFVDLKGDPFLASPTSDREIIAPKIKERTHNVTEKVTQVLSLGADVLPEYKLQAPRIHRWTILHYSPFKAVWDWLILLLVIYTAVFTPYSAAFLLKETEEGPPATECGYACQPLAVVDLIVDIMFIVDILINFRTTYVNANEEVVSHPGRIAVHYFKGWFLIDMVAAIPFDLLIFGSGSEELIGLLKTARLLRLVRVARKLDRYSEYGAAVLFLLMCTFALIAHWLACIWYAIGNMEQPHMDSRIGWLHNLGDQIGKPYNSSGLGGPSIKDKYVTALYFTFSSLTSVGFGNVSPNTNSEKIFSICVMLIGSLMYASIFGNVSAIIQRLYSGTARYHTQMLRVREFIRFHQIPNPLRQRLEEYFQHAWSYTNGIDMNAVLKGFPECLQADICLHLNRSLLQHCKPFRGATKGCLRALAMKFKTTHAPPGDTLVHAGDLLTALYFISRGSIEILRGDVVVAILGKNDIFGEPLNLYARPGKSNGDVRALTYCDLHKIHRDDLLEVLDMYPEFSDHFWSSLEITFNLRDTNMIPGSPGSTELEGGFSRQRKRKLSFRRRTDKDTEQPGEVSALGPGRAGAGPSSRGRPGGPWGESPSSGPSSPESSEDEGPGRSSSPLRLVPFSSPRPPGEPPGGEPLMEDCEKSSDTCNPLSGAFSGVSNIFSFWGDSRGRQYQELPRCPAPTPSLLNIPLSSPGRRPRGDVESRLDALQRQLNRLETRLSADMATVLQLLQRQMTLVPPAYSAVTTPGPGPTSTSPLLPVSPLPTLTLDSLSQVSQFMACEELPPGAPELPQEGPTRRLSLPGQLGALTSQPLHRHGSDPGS
Chain of rat Peripheral-type Benzodiazepine Receptor (PBR), Tspo (gene 24230) (P16257 whole entry, looked up): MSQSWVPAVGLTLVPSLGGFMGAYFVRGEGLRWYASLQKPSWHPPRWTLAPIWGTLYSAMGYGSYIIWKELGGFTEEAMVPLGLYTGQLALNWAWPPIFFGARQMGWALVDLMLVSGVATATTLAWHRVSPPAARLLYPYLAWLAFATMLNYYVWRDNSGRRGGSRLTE
Chain of bovine Gamma-Aminobutyric Acid Type A Receptor BDZ, alpha 5 site (GABARa5), GABRA5 (gene 523515) (Q08E50 whole entry, looked up): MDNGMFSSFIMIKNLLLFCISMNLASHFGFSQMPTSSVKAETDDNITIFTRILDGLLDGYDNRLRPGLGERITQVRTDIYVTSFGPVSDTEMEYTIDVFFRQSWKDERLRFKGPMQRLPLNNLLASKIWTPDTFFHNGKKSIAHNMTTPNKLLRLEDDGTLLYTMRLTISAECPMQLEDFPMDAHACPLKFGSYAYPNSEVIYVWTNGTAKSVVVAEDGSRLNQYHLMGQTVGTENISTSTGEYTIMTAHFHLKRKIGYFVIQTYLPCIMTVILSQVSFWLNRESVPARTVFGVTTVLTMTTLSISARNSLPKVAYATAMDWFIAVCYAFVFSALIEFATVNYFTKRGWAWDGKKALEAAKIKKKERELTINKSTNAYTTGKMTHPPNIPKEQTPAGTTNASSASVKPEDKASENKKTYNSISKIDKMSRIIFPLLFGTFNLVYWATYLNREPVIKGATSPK
Chain of Glutamate receptor ionotropic, kainate 1 (Rattus norvegicus) (P22756 whole entry, looked up): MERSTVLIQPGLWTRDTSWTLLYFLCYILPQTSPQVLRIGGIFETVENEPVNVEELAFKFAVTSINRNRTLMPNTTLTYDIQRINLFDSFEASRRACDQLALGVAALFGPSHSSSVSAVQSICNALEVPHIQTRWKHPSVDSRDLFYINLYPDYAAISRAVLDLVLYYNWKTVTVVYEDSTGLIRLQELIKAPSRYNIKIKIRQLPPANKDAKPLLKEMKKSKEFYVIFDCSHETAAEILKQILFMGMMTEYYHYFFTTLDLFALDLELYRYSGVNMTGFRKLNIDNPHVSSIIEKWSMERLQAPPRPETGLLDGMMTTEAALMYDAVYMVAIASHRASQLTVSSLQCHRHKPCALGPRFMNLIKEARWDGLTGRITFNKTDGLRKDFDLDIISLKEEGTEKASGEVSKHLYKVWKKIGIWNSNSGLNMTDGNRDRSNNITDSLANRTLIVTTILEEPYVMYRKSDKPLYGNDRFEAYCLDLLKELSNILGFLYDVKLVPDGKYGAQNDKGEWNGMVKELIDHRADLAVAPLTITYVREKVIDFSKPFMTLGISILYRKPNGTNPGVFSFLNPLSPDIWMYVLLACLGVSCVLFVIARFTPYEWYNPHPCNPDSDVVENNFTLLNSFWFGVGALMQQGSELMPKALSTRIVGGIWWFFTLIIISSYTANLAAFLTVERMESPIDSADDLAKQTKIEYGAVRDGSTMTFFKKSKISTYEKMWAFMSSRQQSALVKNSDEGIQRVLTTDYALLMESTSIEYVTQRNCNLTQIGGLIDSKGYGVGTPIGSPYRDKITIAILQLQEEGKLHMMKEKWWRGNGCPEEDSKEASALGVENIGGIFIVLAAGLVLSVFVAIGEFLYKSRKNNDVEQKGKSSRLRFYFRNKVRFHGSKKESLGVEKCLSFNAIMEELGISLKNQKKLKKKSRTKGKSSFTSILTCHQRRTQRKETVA
Chain of rat Opioid Receptor, Non-selective Binding, Oprm1 (gene 25601) (P33535 whole entry, looked up): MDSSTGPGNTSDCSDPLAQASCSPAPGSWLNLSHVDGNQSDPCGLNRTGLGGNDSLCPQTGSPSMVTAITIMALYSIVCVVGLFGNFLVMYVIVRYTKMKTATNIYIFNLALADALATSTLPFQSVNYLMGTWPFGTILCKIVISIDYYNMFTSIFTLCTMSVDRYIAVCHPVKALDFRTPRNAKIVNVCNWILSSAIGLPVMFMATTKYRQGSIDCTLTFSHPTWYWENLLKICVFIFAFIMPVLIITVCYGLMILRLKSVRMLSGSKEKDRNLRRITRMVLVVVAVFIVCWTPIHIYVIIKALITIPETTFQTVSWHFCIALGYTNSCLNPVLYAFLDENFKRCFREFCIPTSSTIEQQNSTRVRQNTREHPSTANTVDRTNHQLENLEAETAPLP
Chain of human Androgen Receptor (AR), AR (gene 367) (P10275 whole entry, looked up): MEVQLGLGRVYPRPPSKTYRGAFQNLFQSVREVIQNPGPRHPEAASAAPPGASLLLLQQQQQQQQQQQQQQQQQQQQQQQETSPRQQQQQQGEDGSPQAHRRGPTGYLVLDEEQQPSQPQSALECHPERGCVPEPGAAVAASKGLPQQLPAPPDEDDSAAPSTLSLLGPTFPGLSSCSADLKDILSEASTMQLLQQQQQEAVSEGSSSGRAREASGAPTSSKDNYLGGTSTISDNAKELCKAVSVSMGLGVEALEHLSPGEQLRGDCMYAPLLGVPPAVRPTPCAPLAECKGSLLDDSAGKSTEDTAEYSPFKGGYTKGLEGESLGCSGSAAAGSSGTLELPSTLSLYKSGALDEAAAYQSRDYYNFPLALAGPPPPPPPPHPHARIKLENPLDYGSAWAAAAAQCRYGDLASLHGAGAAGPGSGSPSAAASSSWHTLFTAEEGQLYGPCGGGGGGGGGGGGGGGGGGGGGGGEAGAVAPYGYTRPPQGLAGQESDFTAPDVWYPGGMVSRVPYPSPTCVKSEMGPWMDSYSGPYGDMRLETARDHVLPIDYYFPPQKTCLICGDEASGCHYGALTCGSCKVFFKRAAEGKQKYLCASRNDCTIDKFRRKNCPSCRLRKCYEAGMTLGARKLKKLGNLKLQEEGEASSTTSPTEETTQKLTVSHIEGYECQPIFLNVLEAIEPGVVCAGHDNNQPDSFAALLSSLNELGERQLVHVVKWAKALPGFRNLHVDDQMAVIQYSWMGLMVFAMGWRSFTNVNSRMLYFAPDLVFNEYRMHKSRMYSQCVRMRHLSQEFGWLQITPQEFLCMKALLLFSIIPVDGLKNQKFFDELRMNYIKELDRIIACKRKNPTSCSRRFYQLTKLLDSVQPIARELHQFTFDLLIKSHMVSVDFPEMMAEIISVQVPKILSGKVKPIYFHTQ
Chain of rat Vasopressin 1 Receptor (V1), Avpr1a (gene 25107) (P30560 whole entry, looked up): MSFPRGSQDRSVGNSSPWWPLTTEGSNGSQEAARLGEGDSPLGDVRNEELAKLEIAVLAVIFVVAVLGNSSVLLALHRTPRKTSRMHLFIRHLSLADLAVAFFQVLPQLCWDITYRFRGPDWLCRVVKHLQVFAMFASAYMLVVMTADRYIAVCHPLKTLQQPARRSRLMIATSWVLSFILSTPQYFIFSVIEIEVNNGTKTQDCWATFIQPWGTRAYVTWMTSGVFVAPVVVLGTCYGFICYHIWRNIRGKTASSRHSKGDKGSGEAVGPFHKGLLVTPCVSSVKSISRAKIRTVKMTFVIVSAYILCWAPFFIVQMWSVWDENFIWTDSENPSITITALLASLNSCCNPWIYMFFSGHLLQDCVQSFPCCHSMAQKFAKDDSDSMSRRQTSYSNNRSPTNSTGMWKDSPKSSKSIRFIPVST
Chain of bovine Gamma-Aminobutyric Acid Type A Receptor BDZ, alpha 1 site (GABARa1), GABRA1 (gene 780973) (P08219 whole entry, looked up): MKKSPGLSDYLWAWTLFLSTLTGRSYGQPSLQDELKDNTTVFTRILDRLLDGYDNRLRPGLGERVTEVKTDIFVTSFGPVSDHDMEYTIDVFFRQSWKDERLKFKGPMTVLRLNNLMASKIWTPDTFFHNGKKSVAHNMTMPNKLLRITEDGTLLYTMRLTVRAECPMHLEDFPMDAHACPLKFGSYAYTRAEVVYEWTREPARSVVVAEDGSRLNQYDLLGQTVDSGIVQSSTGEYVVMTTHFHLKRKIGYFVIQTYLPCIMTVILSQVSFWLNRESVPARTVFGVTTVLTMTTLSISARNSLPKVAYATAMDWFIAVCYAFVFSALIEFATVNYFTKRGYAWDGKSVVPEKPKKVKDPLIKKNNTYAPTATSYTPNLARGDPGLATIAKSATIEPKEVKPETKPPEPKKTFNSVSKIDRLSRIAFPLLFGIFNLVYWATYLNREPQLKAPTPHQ

CCCN(CCOc1c(Cl)cc(Cl)cc1Cl)C(=O)n1ccnc1
AC50 [1]: 6.02 µM (active) | AC50 [2]: 14.8 µM (active) | outcome [3]: inactive | AC50 [4]: 14.3 µM (active) | outcome [5]: inactive | AC50 [6]: 8.01 µM (active) | AC50 [7]: 53.9 nM (active)

O=S(=O)(O)C(F)(F)C(F)(F)C(F)(F)C(F)(F)C(F)(F)C(F)(F)C(F)(F)C(F)(F)F
outcome [3]: inactive | outcome [4]: inactive | outcome [8]: inactive | outcome [7]: inactive

CCOC1Oc2ccc(OS(C)(=O)=O)cc2C1(C)C (stereo not given)
outcome [9]: inactive | outcome [10]: inactive

Oc1ccc(Cl)cc1Cc1ccccc1
AC50 [1]: 7.33 µM (active) | outcome [1]: inactive | outcome [2]: inactive | AC50 [3]: 30.2 µM (active) [middle of 7 runs] | AC50 [4]: 10.9 µM (active) | outcome [4]: inactive | outcome [8]: inactive | AC50 [11]: 7.84 µM (active) [middle of 6 runs] | outcome [12]: inactive | AC50 [7]: 11 µM (active) and 9.89 µM (active) and 8.7 µM (active) | outcome [7]: inactive

O=C(Nc1ccccc1)Nc1cnns1
AC50 [13]: 7.77 µM (active) | outcome [14]: inactive | outcome [15]: inactive

COP(=S)(OC)Oc1ccc([N+](=O)[O-])cc1
outcome [9]: inactive | outcome [16]: inactive | AC50 [7]: 15700 nM (active)

CNC(=O)/C=C(\C)OP(=O)(OC)OC
outcome [13]: inactive

CC(C)N(C(=O)COc1nnc(C(F)(F)F)s1)c1ccc(F)cc1
AC50 [16]: 14.2 µM (active) | AC50 [7]: 24.8 nM (active)

O=C(NC(=O)c1c(F)cccc1F)Nc1ccc(OC(F)(F)C(F)OC(F)(F)F)c(Cl)c1 (stereo not given)
outcome [13]: inactive

[2H]C1([2H])[n+]2ccccc2-c2cccc[n+]2C1([2H])[2H]
outcome [16]: inactive

CC(C)(C)C(O)C(Oc1ccc(Cl)cc1)n1cncn1 (stereo not given)
AC50 [1]: 3.04 µM (active) and 27.7 µM (active) | outcome [7]: inactive

COP(=S)(OC)Oc1ccc(SC)c(C)c1
outcome [9]: inactive | AC50 [7]: 4640 nM (active)

N#Cc1c(Cl)c(Cl)c(Cl)c(C#N)c1Cl
outcome [17]: inactive

CC[C@H](C)[C@H]1O[C@]2(C=C[C@@H]1C)C[C@@H]1C[C@@H](C/C=C(\C)[C@@H](O[C@H]3C[C@H](OC)[C@@H](O[C@H]4C[C@H](OC)[C@@H](O)[C@H](C)O4)[C@H](C)O3)[C@@H](C)/C=C/C=C3\CO[C@@H]4[C@H](O)C(C)=C[C@@H](C(=O)O1)[C@]34O)O2 (tested in a mixture with another compound)
AC50 [3]: 4.89 µM (active) | AC50 [13]: 8.26 µM (active) | outcome [7]: inactive | AC50 [18]: 15.5 µM (active)

C[C@H]1[C@H](c2ccc(Cl)cc2)SC(=O)N1C(=O)NC1CCCCC1
outcome [9]: inactive

Oc1cc(Cl)ccc1Oc1ccc(Cl)cc1Cl
AC50 [1]: 3.23 µM (active) and 12.1 µM (active) | outcome [2]: inactive | outcome [4]: inactive | AC50 [7]: 5.64 µM (active) and 25.5 µM (active) and 9.13 µM (active) | outcome [7]: inactive

Cc1cc(C)nc(NC(=O)NS(=O)(=O)c2ccccc2C(=O)OC2COC2)n1
outcome [14]: inactive | outcome [6]: inactive

CC(C)(C)C(O)/C(=C\c1ccc(Cl)cc1Cl)n1cncn1 (stereo not given)
outcome [17]: inactive | outcome [2]: inactive

O=[N+]([O-])/N=C1\NCCN1Cc1ccc(Cl)nc1
AC50 [9]: 10.9 µM (active) | outcome [7]: inactive

COP(=O)(OC)OC=C(Cl)Cl
outcome [17]: inactive

CCS(=O)(=O)c1cccnc1S(=O)(=O)NC(=O)Nc1nc(OC)cc(OC)n1
outcome [5]: inactive

CCC(C)Nc1c([N+](=O)[O-])cc(C(C)(C)C)cc1[N+](=O)[O-] (stereo not given)
outcome [8]: inactive

CCCN(CCC)c1c([N+](=O)[O-])cc(C(F)(F)F)cc1[N+](=O)[O-]
outcome [11]: inactive

CCOc1nc(NC)nc(NC(=O)NS(=O)(=O)c2ccccc2C(=O)OC)n1
outcome [11]: inactive

COc1cc(OC)nc(NC(=O)NS(=O)(=O)c2cc(NC=O)ccc2C(=O)N(C)C)n1
outcome [6]: inactive

O=C(O)COc1ccc(Cl)cc1Cl
outcome [12]: inactive

ClC1C(Cl)C(Cl)C(Cl)C(Cl)C1Cl (stereo not given)
outcome [12]: inactive

N#CN
outcome [19]: inactive
